# According to PubChem BioAssay (NCATS):
# Inconclusive results are not listed. A call without a number means that no potency is given here. The source made the active and inactive calls. Calls come from the whole dose curve; as a rule, active = well fitted inhibition curve with a large enough effect; inconclusive = small, poorly fitted or top-dose-only effect; inactive = flat fitted curve, though single readings scatter.
# Molecular target: Voltage-gated inwardly rectifying potassium channel KCNH2 (Homo sapiens) (UniProt Q12809)
# Sequence (Q12809 whole entry, looked up): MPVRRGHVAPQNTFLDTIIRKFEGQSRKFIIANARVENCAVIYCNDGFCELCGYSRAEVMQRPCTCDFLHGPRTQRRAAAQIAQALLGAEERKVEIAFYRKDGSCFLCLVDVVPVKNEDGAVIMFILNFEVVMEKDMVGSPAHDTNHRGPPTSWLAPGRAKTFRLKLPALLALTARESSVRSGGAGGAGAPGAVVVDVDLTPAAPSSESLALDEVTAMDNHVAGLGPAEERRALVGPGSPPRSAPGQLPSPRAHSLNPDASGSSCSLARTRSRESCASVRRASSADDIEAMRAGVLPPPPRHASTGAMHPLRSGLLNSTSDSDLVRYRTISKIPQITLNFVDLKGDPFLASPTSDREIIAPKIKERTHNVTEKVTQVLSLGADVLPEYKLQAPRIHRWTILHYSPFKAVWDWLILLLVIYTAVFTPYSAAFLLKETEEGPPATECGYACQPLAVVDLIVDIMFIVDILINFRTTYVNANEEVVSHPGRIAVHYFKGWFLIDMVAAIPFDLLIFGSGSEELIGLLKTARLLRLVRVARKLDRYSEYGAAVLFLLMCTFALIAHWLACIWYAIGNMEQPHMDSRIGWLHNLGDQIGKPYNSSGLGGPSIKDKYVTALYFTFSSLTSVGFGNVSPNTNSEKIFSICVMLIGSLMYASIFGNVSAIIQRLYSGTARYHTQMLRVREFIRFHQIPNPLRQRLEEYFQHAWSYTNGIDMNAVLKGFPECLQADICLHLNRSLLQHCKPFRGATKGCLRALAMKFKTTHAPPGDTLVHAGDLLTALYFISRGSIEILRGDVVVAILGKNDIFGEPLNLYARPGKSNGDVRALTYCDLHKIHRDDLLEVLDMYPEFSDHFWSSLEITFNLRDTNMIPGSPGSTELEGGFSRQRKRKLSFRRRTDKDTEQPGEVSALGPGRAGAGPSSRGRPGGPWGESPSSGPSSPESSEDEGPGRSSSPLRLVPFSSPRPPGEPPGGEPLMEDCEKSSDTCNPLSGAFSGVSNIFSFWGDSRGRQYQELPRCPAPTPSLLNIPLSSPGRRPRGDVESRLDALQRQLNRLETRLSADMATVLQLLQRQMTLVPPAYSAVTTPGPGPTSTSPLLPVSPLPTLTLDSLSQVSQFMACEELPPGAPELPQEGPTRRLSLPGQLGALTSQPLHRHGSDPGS
# Test: qHTS Assay for Small Molecule Inhibitors of the Human hERG Channel Activity (AID 588834);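 note: lower thallium flux fluorescence means stronger hERG block; nearly all actives have a fitted effect of over 50% in size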
# Details: U2OS BacMam hERG, FluxOR thallium flux fluorescence; series mostly up to 46.1 µM
# Method in brief: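 Homogeneous FluxOR thallium flux assay using hERG-expressing U2OS cells (BacMam). Compound treatment about 10 minutes preceded stimulation; reduced fluorescence taken as channel block.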
# Potency is the fitted concentration of half-maximal effect.
row,SMILES,Potency
1,O=P(O)(O)OP(=O)(O)OP(=O)(O)O,inactive
2,NC(=O)OCC(O)COc1ccc(Cl)cc1 (stereo not drawn),inactive
3,CCN(CC)C(=O)c1cccnc1,inactive
4,CC(=O)N[C@@H]([C@@H](O)[C@H](O)[C@H](O)CO)[C@@H](O)CC(=O)C(=O)O,inactive
5,CC(=NCc1ccccc1)c1ccccc1O,inactive
6,CCCCC/C=C\C/C=C\C/C=C\CCCCC(=O)O,inactive
7,CC[C@H]1NC(=O)[C@@H](NC(=O)c2ncccc2O)[C@@H](C)OC(=O)[C@H](c2ccccc2)NC(=O)[C@@H]2CC(=O)CCN2C(=O)[C@H](Cc2ccccc2)N(C)C(=O)[C@@H]2CCCN2C1=O,inactive
8,CN1C(=O)C[C@@H](C(=O)N[C@@H](Cc2cnc[nH]2)C(=O)N2CCC[C@H]2C(N)=O)NC1=O,inactive
9,COc1cc(NCCCC(C)N)c2ncccc2c1 (stereo not drawn),inactive
10,CO/N=C(\C(=O)N[C@@H]1C(=O)N2C(C(=O)O)=C(CSc3nnnn3C)CS[C@H]12)c1csc(N)n1,inactive
11,O=C1c2ccccc2CN2C(=O)c3ccccc3CN12,inactive
12,CC(=C\c1ccccc1)/C=C1/SC(=S)N(CC(=O)O)C1=O,inactive
13,CC(=O)Nc1ccc(OC(=O)c2ccccc2O)cc1,inactive
14,OC[C@H]1OC([S-])[C@H](O)[C@@H](O)[C@@H]1O.[Au+] (stereo partly drawn),inactive
15,N=C(N)n1cccn1,inactive
16,CS(=O)(=O)c1ccc([C@@H](O)[C@@H](COC(=O)CN)NC(=O)C(Cl)Cl)cc1,inactive
17,CCN(CC)CCC(=O)N1c2ccccc2Sc2ccc(Cl)cc21,14.1 µM (active)
18,O=C(OCc1ccccc1)c1cccnc1,inactive
19,CN[C@@H]1[C@@H](O[C@H]2O[C@H](CO)[C@@H](N)[C@H](O)[C@H]2O)O[C@H]2C[C@@H](N)[C@@H](O[C@H]3[C@H](O)[C@@H](O)[C@H](N)C[C@@H]3N)O[C@@H]2[C@@H]1O,inactive

row,SMILES,Potency
1,NC(=O)c1cc[n+](CC2=C(C(=O)O)N3C(=O)[C@@H](NC(=O)C(c4ccccc4)S(=O)(=O)[O-])[C@H]3SC2)cc1 (stereo partly drawn),inactive
2,CC(=O)N[C@@H]1C(O[C@H]2O[C@H](C(=O)O)C(O)[C@H](O)[C@H]2O)[C@H](O)[C@@H](CO)O[C@H]1O[C@@H]1C(C(=O)O)O[C@@H](O[C@H]2[C@H](O)[C@@H](CO)OC(O)[C@@H]2NC(C)=O)[C@H](O)[C@H]1O (stereo partly drawn),inactive
3,C=C1CC[C@H](O)CC1=C/C=C1\CCC[C@]2(C)[C@@H]([C@H](C)CCCC(C)(C)O)CC[C@@H]12,inactive
4,Nc1ncnc2c1ncn2CCOCP(=O)(O)O,inactive
5,COc1cc2c(cc1OC)[C@@H](c1ccccc1)CN(C)CC2,inactive
6,COc1ccc([C@@H]2CC(=O)c3c(O)cc(O[C@@H]4O[C@H](CO[C@@H]5O[C@@H](C)[C@H](O)[C@@H](O)[C@H]5O)[C@@H](O)[C@H](O)[C@H]4O)cc3O2)cc1O,inactive
7,C=C1[C@H](CO)[C@@H](O)C[C@@H]1n1cnc2c(=O)[nH]c(N)nc21,inactive
8,CN(Cc1ccccc1)Cc1ccccc1,inactive
9,CC1(O)CCC(C(C)(C)O)CC1 (stereo not drawn),inactive
10,CC(CNC(=O)c1cccnc1)NC(=O)c1cccnc1 (stereo not drawn),inactive
11,C[C@@H]1C/C=C/C=C/C=C/C=C/[C@H](O[C@@H]2O[C@H](C)[C@@H](O)[C@H](N)[C@@H]2O)C[C@@H]2O[C@](O)(C[C@@H](O)C[C@H]3O[C@@H]3/C=C/C(=O)O1)C[C@H](O)[C@H]2C(=O)O,inactive
12,NS(=O)(=O)c1cc2c(cc1Cl)NC(Cc1ccccc1)NS2(=O)=O (stereo not drawn),inactive
13,C[S+](C)CCC(N)C(=O)O (stereo not drawn),inactive
14,O=C(O)c1cc(O)c2c(c1)[C@H]([C@H]1c3cc(C(=O)O)cc(O)c3C(=O)c3c(O[C@@H]4O[C@H](CO)[C@@H](O)[C@H](O)[C@H]4O)cccc31)c1cccc(O[C@@H]3O[C@H](CO)[C@@H](O)[C@H](O)[C@H]3O)c1C2=O,inactive
15,O=C[C@H](O)[C@@H](O)[C@@H](O)[C@H](O)CO,inactive
16,CN=C1C=CC(=C(c2ccc(N(C)C)cc2)c2ccc(N(C)C)cc2)C=C1,4.47 µM (active)
17,CC[C@@H]1/C=C(\C)C[C@H](C)C[C@H](OC)[C@H]2O[C@@](O)(C(=O)C(=O)N3CCCC[C@H]3C(=O)O[C@H](/C(C)=C/[C@@H]3CC[C@@H](Cl)[C@H](OC)C3)[C@H](C)[C@@H](O)CC1=O)[C@H](C)C[C@@H]2OC,inactive
18,CC(=O)[O][Al][O]C(C)=O,inactive
19,CCCC(CCC)C(=O)OC1C[C@H]2CC[C@@H](C1)[N+]2(C)C (stereo partly drawn),inactive
